Drawing on PubChem BioAssay AID1259343 (VanderVen Lab, College of Veterinary Medicine, Cornell …, 2017), this text covers inhibition for 111 compounds.

The inhibition is the change of the read-out against control, counted positive when it falls.

Each structure is given as a SMILES string. Screen size: about 6,200 compounds; about 2,900 (47%) were called active. The set was probably picked from earlier hits. The list shows a part of the results. Values without a mark were called inactive. Cut-off read from the data, not from the text of the source: active = inhibition above about 50%; inactive = the rest.

The assay is described as follows: Mycobacterium tuberculosis growth inhibition, primary screen (AID 1259343). As to conditions: inhibition: at 10 µM, stronger effect = higher value; outcome: 10 uM.
In the case of `N#CC(C#N)=C1C=C2C=C(N3CCCCCC3)CCC2CC1` (stereo unspecified), the inhibition was 73.5% (active).

In the case of `C=CCN=c1scc(-c2ccc(OC(F)F)cc2)n1N=Cc1ccc2c(c1)OCO2`, the inhibition is -11.8%. Regarding `CC(NC(=O)c1cc(Br)ccc1O)c1ccccc1` (stereo unspecified), the inhibition was 17.3%. Regarding `Cc1ccc(-c2csc(NC(=O)c3c(C)noc3C)n2)s1`, the inhibition is 24.1%. Regarding `CCCc1nc(CN2Cc3ccccc3-c3ccccc3C2)no1`, the inhibition is -15.3%. On to `Cc1ccc(CCC2CCN(C(C)C(=O)Nc3ccc(S(N)(=O)=O)cc3)CC2)cc1` (stereo unspecified), for which the inhibition is 3.86%. For the compound `O=C(Nc1ccc(-n2cccn2)nc1)C1CC(c2cccc(F)c2)=NO1` (stereo unspecified), the inhibition is 14.1%. Consider `Cc1ccc(-c2cnc(C(O)c3ccc(Cl)c(F)c3)[nH]2)cc1` (stereo unspecified), for which the inhibition was 42.2%.

For `CC(C)c1ccc(NC(=O)c2ccc(S(N)(=O)=O)cc2)cc1`, the inhibition was 2.35%. As for `CC(NC(=O)COc1ccc(C(F)(F)F)cc1)c1cccc(F)c1` (stereo unspecified), the inhibition is 9.32%. With `O=C(O)CCc1ncc(-c2ccc(Cl)cc2)o1`, the inhibition is 90.3% (active). For `O=C(COc1ccc(F)cc1Br)NCCOc1ccc(Cl)cc1` the value was 77.7% (active); for `C1=CC(c2ccc(C=NNc3ccccn3)s2)CC1` (stereo unspecified), -47.3%. As to `CCc1cnc(-c2cccc(O)c2)nc1`, the inhibition is 87.9% (active).

As to `Cc1cc(C(=O)Nc2ccc3c(c2)OC2(CCCC2)O3)c(C)o1`, the inhibition is 56% (active). For the compound `OC(c1cccc(F)c1)c1ncc(-c2ccc(C(F)(F)F)cc2)[nH]1` (stereo unspecified), the inhibition is 19%. Consider `CCCCC(CC)CN1CNC(=S)NC1` (stereo unspecified), for which the inhibition is 48.2%. Regarding `COc1ccc(C2(C(=O)Nc3nc(C)c(C)s3)CCCCC2)cc1`, the inhibition was 91.6% (active). As to `COc1cccc(C(=O)Nc2cc(C)nn2-c2nc(C)cc(=O)[nH]2)c1OC`, the inhibition is 101% (active). For `CC(=O)c1ccc(OC(=O)COc2cccc(OCCC(C)C)c2)cc1` the value was 67.6% (active); for `Brc1ccc(CSc2nc3ncccc3[nH]2)cc1`, 34%. Turning to `CN(Cc1ccc(Cl)cc1)Cc1cc2c(cc1O)CCC2`, the inhibition was 22.8%. As for `Fc1ccccc1N1CCN(Cc2nc(Cc3ccccc3Cl)no2)CC1`, the inhibition result is “inactive”. As for `O=S(=O)(CCN1CCc2ccccc2C1)Oc1ccc(Br)cc1`, the inhibition is 98.6% (active).

Regarding `CCn1nnc2c(=O)n(CC(=O)c3ccc(OC)cc3)cnc21`, the inhibition is 77.2% (active).

Turning to `N#Cc1ccc(/C=C/C(=O)N2CCN(Cc3ccc(Br)s3)CC2)cc1`, the inhibition is 28.6%.

Consider `CCCc1cc(=O)[nH]c(-n2nc(C)cc2NC(=O)c2ccccc2)n1`, for which the inhibition was 101% (active). For the compound `CC(C)CNc1nnnc2c1sc1nc(N3CCOCC3)c3c(c12)CCCC3`, the inhibition was -4.41%. Regarding `O=C(OCc1cc(-c2ccc(F)cc2F)on1)C1CC1`, the inhibition was 38.6%. Regarding `CCS(=O)(=O)c1ccc(NC(=O)Cc2ccc(Cl)c(Cl)c2)cc1`, the inhibition is 41.3%. `CC(=O)Nc1ccc(/C=C2\C(=O)c3c(O)ccc(Cl)c3C2C)cc1` (stereo unspecified): the inhibition was 28.3%.

`CC1CCN(Cc2ncc(-c3ccccc3)o2)C2CCCCC12` (stereo unspecified): the inhibition was 72.5% (active). `CN(C)c1cc(C(=O)NCc2ccc(Cl)s2)ccn1`: the inhibition is -1.2%. With `CCc1ccc(CNc2ccc(CNc3ncn[nH]3)cc2)cc1`, the inhibition is 91.1% (active). As for `CCC(=O)NCC1CN(c2ccc(OC)cc2)C(=O)O1` (stereo unspecified), the inhibition was 83% (active). Consider `OC[C@@H](O)CN(CCC(F)(F)F)c1nc(-c2ccccn2)nc2c1CCC2`, for which the inhibition was -1.45%. Consider `Cc1cc(=O)[nH]c(-n2nc(C)cc2NC(=O)Cc2cccs2)n1`, for which the inhibition is 101% (active). As for `O=C(c1ccc2c(c1)OCO2)C1CCCN(Cc2c(F)cccc2Cl)C1` (stereo unspecified), the inhibition is -16.5%. For `Cc1nonc1CN(C)C(=O)c1cc(COc2ccc(F)cc2Cl)on1` the value was 89.4% (active).

As for `Cc1cc(Cl)cc2sc(N(CCCn3ccnc3)C(=O)/C=C/c3cccs3)nc12`, the inhibition was 75.5% (active). For the compound `CSc1ccccc1NS(=O)(=O)c1ccc2ccccc2c1`, the inhibition is 11.2%. The value for `Fc1ccc(-n2cc(-c3ccnc(NCc4ccco4)n3)cn2)cc1` was 18.7%. Turning to `O=c1c(Cl)c(Nc2ccc3c(c2)CCC3)cnn1-c1ccccc1`, the inhibition was 21.7%. As for `CCc1c(C)nc(-n2nc(C)cc2NC(=O)c2ccc(F)c(F)c2)[nH]c1=O`, the inhibition was 99.7% (active). In the case of `O=C(CCl)N1CCN(c2ncc(C(F)(F)F)cc2Cl)CC1`, the inhibition was 67.7% (active). As for `O=C1NC(=S)SC1=Cc1cc(O)c(O)c(Cl)c1`, the inhibition is 88.3% (active). The value for `C(=NNc1nc2ccccc2[nH]1)C(=NNc1nc2ccccc2[nH]1)c1ccccc1` was 79.8% (active); that for `Oc1c(C(c2ccncc2)N2CCOCC2)cc(Cl)c2cccnc12` (stereo unspecified) was 101% (active); that for `N#CC(C#N)=NNc1ccc2c(c1)OCCO2` was 70.3% (active). On to `COC(=O)CC1CC(=O)C2C(=O)c3c(OC)ccc(Br)c3C2C1` (stereo unspecified), for which the inhibition is 28.1%. Turning to `Cc1nc(-n2nc(-c3cccs3)cc2NC(=O)c2ccccc2Cl)[nH]c(=O)c1C`, the inhibition was 61% (active). For `Cc1cccc(C(=O)O)c1O` the value was 23.2%; for `COc1ccc(-c2nc(Nc3ccc(Cl)nc3)sc2C)cc1`, 25.9%. With `O=C(c1c(F)c(F)cc(F)c1F)N1CCC(Cc2ccc(C(F)(F)F)cc2)CC1`, the inhibition was 71.6% (active).

In the case of `FC(F)(F)c1cc(-c2ccco2)nc(NCC2CCCO2)n1` (stereo unspecified), the inhibition is 28.3%. Take `Cc1ccc(Cn2ncc3cc(Br)cnc32)cc1`: the inhibition was 97% (active). In the case of `COc1ccc(Oc2ccc(C(=O)NCCc3cnc[nH]3)cc2)cc1`, the inhibition is 52.5% (active). As for `C=CCN=c1scc(-c2ccc(OC(F)F)cc2)n1N=Cc1ccc[nH]1`, the inhibition is 46.4%. Consider `Cc1ccc(C)c(OCc2n[nH]c(=S)o2)c1`, for which the inhibition is 21.7%. The value for `COc1cccc(-c2cc(CC(=O)NCCC3=CCCCC3)no2)c1` was 83.2% (active). Turning to `CC[N+](CC)=c1ccc2nc3c(cc(N)c4ccccc43)oc-2c1`, the inhibition was 102% (active). The value for `COc1ccc2cc(C3CN(CCC(F)(F)C(F)F)CCO3)ccc2c1` (stereo unspecified) was 42.7%. As for `Oc1cccc2ccc(C=Cc3cccc(Br)c3)nc12`, the inhibition is 90.5% (active). Turning to `CCCNc1nc(SC)nc2c1cnn2CCNC(=O)c1c(F)cccc1Cl`, the inhibition was 60.4% (active).

Turning to `CCCCn1c(C2CCCCC2)nc2oc3ccccc3c(=O)c2c1=O`, the inhibition is -33.2%. For `CCc1c(C)nc(-n2nc(C)cc2NC(=O)c2cc3ccccc3o2)[nH]c1=O`, the inhibition is -38.5%. For the compound `O=C(C1c2ccccc2Oc2ccccc21)N(C(=O)N1CCCCC1)c1ccccc1`, the inhibition was 3.02%.

With `N[C@@H](C(=O)O)[C@@H](O)[C@H](O)[C@H](O)CO`, the inhibition was -6.84%. As for `CC(=O)CSc1nc2sc(C)c(C)c2c(=O)n1C1CCCCC1`, the inhibition is 12%. On to `Nc1cc(Cl)ccc1Oc1ccc(Cl)cc1`, for which the inhibition was -29.7%. The value for `O=C1NC(=O)/C(=C/c2csc(-c3ccccc3)n2)S1` was 59.2% (active); that for `CCOc1ccc(OCCCCOc2ccccc2C(C)=O)cc1` was 98% (active). Regarding `Nc1nc(Cl)nc2c1ncn2[C@@H]1O[C@H](CO)[C@@H](O)[C@H]1O`, the inhibition was 80.5% (active).

`Cc1cc(Oc2ccc3c(C4CC4)noc3n2)ccc1F`: the inhibition was 58.7% (active). With `CCOc1ccc(NC(=O)COC(=O)c2ccc(Cl)cc2O)cc1`, the inhibition is 94.7% (active).

With `CCOc1ccc(Cn2c(=O)oc3ccccc32)cc1`, the inhibition was 68.1% (active). Regarding `Cc1cc(C=Cc2ccc3cc(N(C)C)ccc3[n+]2C)c(C)n1-c1ccccc1`, the inhibition entry was “inactive”.

Take `Cc1c(Cl)ccc2sc(N3CCNCC3)nc12`: the inhibition was 90.2% (active). Consider `O=c1cc(CSc2nnc(-c3ccc(Cl)s3)o2)occ1O`, for which the inhibition was 80.1% (active). In the case of `Cc1noc(C)c1CCC(=O)Nc1ccc2oc3ccccc3c2c1`, the inhibition was 25.6%.

Turning to `N#Cc1cccc(CSc2nnc(-c3cccc(Br)c3)o2)c1`, the inhibition was 5.74%.

For `Cc1ccc2sc(NNC(=O)c3cc(=O)c4ccccc4o3)nc2c1C`, the inhibition was 72.2% (active). With `C(=NNc1ccccc1)c1c[nH]c2ccccc12`, the inhibition is 52% (active). `Cc1ccc(OCC(=O)Nc2cc(-c3ccco3)nn2-c2nc(C)c(C)c(=O)[nH]2)cc1`: the inhibition was 101% (active).

In the case of `C=CCSc1nnc(-c2sc3ccccc3c2Cl)o1`, the inhibition was 66.8% (active). For `O=c1c(Cl)c(Oc2ccccc2)cnn1Cc1ccccc1` the value was 24.6%; for `CC(C)(C)n1ncc(NCc2cccc3c2OCO3)c(Cl)c1=O`, 27.4%; for `COc1ccc(CC(=O)Nc2cc(-c3cccs3)nn2-c2nc(C(C)C)cc(=O)[nH]2)cc1`, 100% (active). With `Cc1nn(-c2ccccc2)c2[nH]c(=O)c(C#N)c(-c3cccs3)c12`, the inhibition is 64.4% (active). Take `O=C(c1cccs1)C1CCCN(Cc2nc(COc3ccccc3)no2)C1` (stereo unspecified): the inhibition was 83.9% (active).

As for `Cc1cccn2c(=O)nc(SC/C=C/c3ccccc3)nc12`, the inhibition was 7.88%. With `C(=Nc1ccc(C23CC4CC(CC(C4)C2)C3)cc1)c1cccnc1`, the inhibition was 7.01%.

Regarding `Cc1nc(-n2nc(-c3ccco3)cc2NC(=O)COc2ccc(F)cc2)[nH]c(=O)c1C`, the inhibition is 100% (active). With `COc1ccc(-c2noc(CN3CCCC(OCc4ccccn4)C3)n2)cc1` (stereo unspecified), the inhibition was 50.2% (active). In the case of `Cc1cc([N+](=O)[O-])cc(C(C)(C)C)c1O`, the inhibition is 101% (active). On to `Cc1cccc(-c2ccc(NC(=O)C3CCN(C(=O)CSc4ccncc4)CC3)cc2)c1`, for which the inhibition is 74.8% (active). Take `Cc1nn(-c2ccccc2)c2[nH]cc(C(=O)Nc3ccccc3)c(=O)c12`: the inhibition is 53.1% (active). For the compound `COc1ccc(C(C)O)cc1CSc1nc2ccccc2s1` (stereo unspecified), the inhibition is 40.5%. For `c1ccc(OCCCCn2nnc3ccccc32)cc1`, the inhibition was 21.5%. For `Cn1nc(C(=O)NCC23CC4CC(CC(C4)C2)C3)ccc1=O` the value was 77.1% (active). For the compound `O=C(CCc1ccc(O)cc1)c1c(O)cc(O)cc1O`, the inhibition was 93.3% (active). For `O=S(=O)(Nc1nc2ccccc2nc1Nc1ccccc1)c1ccc(Br)s1` the value was 80.6% (active). Regarding `CC(=O)NS(=O)(=O)c1ccc(N)cc1`, the inhibition was 60.2% (active). `CC(=NNC(=O)c1cc(-c2cccc3ccccc23)n[nH]1)c1ccccc1O`: the inhibition is 41.3%.

Take `CC(NS(=O)(=O)CC1CCCCC1)c1cc2ccccc2o1` (stereo unspecified): the inhibition was 91.2% (active). Turning to `O=C(Nc1ccc(N2CCc3ccccc32)cc1)C1CCOC1` (stereo unspecified), the inhibition was 74.7% (active). Take `Cc1ccc(-c2nc(CN3CCOC(c4ccccc4)C3)cs2)o1` (stereo unspecified): the inhibition was 29.6%. The value for `COc1ccc(Cl)c(NS(=O)(=O)c2cnc(Cl)n2C)c1` was 25.9%.

As to `Cc1ccn2c(=O)nc(SCc3ccc(Cl)cc3)nc2c1`, the inhibition is 77.5% (active). As for `Clc1ccccc1-c1nnc(-c2ccc3c(c2)OCO3)o1`, the inhibition is 72.5% (active).

In the case of `CC(=O)NCc1ccc(-c2nc(CCc3ccccc3)sc2C)s1`, the inhibition was 28%.
